A selection: hits, their analogues and other compounds. The true share with any hit is near 1.2%.
Yeast superoxide: lowers age-related superoxide in aged yeast cells | AID 2690 | superoxide response (% of plate mean), % at 10 µM | 0.18% of 330,000 active | S. cerevisiae aged cells, superoxide DHE fluorescence; stronger effect = lower value;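 active = superoxide response under a set limit, about three screen SD below normal, cut at about 65% in these data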;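 also: yeast aged for seven days with compound at 30 °C before DHE staining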
VLA-4 inh: inhibition in a human VLA-4 binding assay | P13612 | VLA-4 expressing cells, ligand binding flow cytometry | inhibition, % (about 7 µM as worked out from the volumes in the protocol) | 0.2% of 330,000 active | AID 2557; in the data active = inhibition above about 50%
Target sequence (P13612 whole entry, looked up): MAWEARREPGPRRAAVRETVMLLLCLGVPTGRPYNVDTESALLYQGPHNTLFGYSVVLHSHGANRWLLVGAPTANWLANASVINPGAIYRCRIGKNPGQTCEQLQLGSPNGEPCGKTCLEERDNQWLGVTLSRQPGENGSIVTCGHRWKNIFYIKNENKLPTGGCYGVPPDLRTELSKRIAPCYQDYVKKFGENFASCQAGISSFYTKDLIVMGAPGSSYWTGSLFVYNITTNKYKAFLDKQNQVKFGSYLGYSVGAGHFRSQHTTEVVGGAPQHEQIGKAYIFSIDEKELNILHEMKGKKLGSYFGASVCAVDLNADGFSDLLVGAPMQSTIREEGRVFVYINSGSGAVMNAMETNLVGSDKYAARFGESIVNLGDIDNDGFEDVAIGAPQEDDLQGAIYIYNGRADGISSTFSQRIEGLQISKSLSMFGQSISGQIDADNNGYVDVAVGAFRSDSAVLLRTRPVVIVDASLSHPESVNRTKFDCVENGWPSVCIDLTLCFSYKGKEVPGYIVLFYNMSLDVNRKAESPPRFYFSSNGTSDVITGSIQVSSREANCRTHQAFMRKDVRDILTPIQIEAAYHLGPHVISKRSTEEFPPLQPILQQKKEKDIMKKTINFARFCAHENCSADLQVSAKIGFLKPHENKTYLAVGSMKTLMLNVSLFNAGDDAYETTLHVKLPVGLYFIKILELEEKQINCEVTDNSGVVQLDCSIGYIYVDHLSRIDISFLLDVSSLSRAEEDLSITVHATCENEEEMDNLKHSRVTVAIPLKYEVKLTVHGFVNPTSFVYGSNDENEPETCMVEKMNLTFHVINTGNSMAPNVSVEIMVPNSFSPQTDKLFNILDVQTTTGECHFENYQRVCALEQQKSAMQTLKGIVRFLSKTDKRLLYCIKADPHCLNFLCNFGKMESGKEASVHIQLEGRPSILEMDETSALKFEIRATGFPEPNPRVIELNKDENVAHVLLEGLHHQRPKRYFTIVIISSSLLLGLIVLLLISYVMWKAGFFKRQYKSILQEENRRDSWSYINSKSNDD
SKN-1 block: blocks SKN-1 activity in C. elegans. C. elegans VP596 Pgst-4::GFP/RFP ratio, acrylamide-induced, 24 h. inhibition, % at 21.8 µM. 0.49% of 360,000 active;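 active = interference check ratio from 0.5 to 1.5 plus GFP to RFP signal ratio inhibition reaching or exceeding a fixed threshold, cut at about 30% in these data, passing the limit was not always enough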
ABCB6 inh 2: human ABCB6 transporter inhibition. Q9NP58. 0.19% of 360,000 active. K562-ABCB6 porphyrin accumulation, flow cytometry, 1 h; stronger effect = lower value. fluorescence ratio to DMSO, % at 10 µM;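 active = fluorescence ratio to DMSO below 75%, the collection mean minus 3 SD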;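 also: signal is porphyrin accumulated inside mitochondria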
Platelet DG rel: modulates dense granule release in human platelets; 0.22% of 300,000 active; inhibition, %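 (compounds screened at 7.5 µM in platelet-rich plasma)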; human platelet-rich plasma, SFLLRN dense granule ATP release, luminescence;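 active = mean replicate score, as percent of positive control, at or above 50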
VLA-4 mod pick: confirmation of allosteric modulators of human VLA-4 integrin; shares compounds with VLA-4 inh; U937 cells, HUTS-21 LIBS mAb binding, flow cytometry; LDV ligand present at threefold Kd; inhibition, % at 6.7 µM; 2% of 1,300 active; AID 2813; in the data active = inhibition above about 40%
Hits are given with their value; – = inactive; · = no result given.

SMILES | Yeast superoxide | VLA-4 inh | SKN-1 block | ABCB6 inh 2 | Platelet DG rel | VLA-4 mod pick
O=C(Nc1scc(-c2ccccc2)c1C(=O)O)c1ccc(F)cc1 | – | – | – | – | – | ·
O=C(Oc1ccc(F)cc1C(=O)/C=C/c1cccs1)c1cccc([N+](=O)[O-])c1 | – | 50 | – | – | · | 41
COc1ccc(-c2c(C)oc3c(CN4CCN(C)CC4)c(O)ccc3c2=O)cc1 | – | – | – | – | – | ·
CCCCNC(=O)Cn1c(=O)oc2cc(S(=O)(=O)N3CC(C)CC(C)C3)ccc21 (stereo unspecified) | – | – | – | – | – | –
CCOC(=O)c1c(NC(=O)C2c3ccccc3Oc3ccccc32)sc(C(C)=O)c1C | – | – | – | – | – | –
O=C1CCC(c2ccc3c(c2)CCC3)=NN1 | – | 53.5 | – | – | – | –
O=C(Nc1ccn(C2CCC(CO)O2)c(=O)n1)c1ccccc1 (stereo unspecified) | · | · | – | – | · | ·
COC(=O)c1sc(NC(=O)C2c3ccccc3Oc3ccccc32)c(C(=O)OC)c1C | – | – | – | – | – | –
CCNC(=S)Nc1cc(OCC)c(N2CCOCC2)cc1OCC | – | – | – | – | – | –
CC(C)NC(=O)C1(C)CN(S(C)(=O)=O)CC(=O)N1CCc1ccc(O)cc1 (stereo unspecified) | · | · | – | · | · | ·
O=C(NCc1cccc(F)c1)c1ccc2nc(N3CCOCC3)sc2c1 | – | – | – | – | – | –
Cc1ccc(-n2nc(C(=O)N3CCOCC3)cc2-c2ccc(Cl)cc2)cc1 | – | – | – | – | – | ·
CCOC(=O)C1(S(=O)(=O)c2ccccc2)CCN(Cc2ccc(Cl)cc2)CC1 | – | 74 | – | – | – | –
CN1C(=O)[C@@](O)(c2cn(C)c3ccccc23)c2cc(Br)ccc21 | · | · | – | · | · | ·
CCOc1ccc(NC(=O)Nc2ccccc2SC)cc1 | – | 67 | – | – | – | –
CCCCNC(=O)C1(C)CCN1C(=O)c1ccc(F)cc1Cl (stereo unspecified) | · | · | – | – | · | ·
O=C1CCSC2=C1SCc1sccc12 | · | · | – | – | · | ·
Cc1ccc2nc(-c3ccccc3)cc(C(=O)N3CCN(S(=O)(=O)c4c(C)noc4C)CC3)c2c1 | – | – | – | – | · | –
O=C1C(=Cc2ccccc2O)SC(=S)N1CCCN1CCOCC1 | · | · | – | – | · | ·
Cn1c2ccccc2c2ncn(Cc3ccco3)c(=O)c21 | – | 55.3 | – | – | – | –
COCCSc1ccccc1C(=O)N1CCc2ccccc2C1 | – | 52.0 | – | – | – | –
O=C(Nc1ccccc1Cl)OCc1cncs1 | – | – | – | – | – | –
CCOc1ncccc1C(=O)Nc1cccc(-c2nnc3n2CCCCC3)c1 | – | 68 | – | – | – | –
COc1cccc(-c2sc3ccc(OC)cc3c2-c2ccc(O)cc2)c1 | – | – | – | – | · | ·
OC[C@H]1O[C@@H](c2nc3ccc(-c4nc(-c5ccc(Br)cc5)no4)cc3[nH]2)C[C@@H]1O | · | · | – | – | · | ·
SMILES | Yeast superoxide | VLA-4 inh | SKN-1 block | ABCB6 inh 2 | Platelet DG rel | VLA-4 mod pick
Cc1ccc(NC(=O)c2cc(-c3cc(Cl)ccc3C)n[nH]2)cc1NS(C)(=O)=O | · | · | – | – | · | ·
OC(c1ccc(F)cc1)c1nc(-c2cc3ccccc3o2)cs1 (stereo unspecified) | · | · | – | – | · | ·
CC1(C(=O)NC2CCc3ccccc32)CCN1CCc1ccccc1 (stereo unspecified) | · | · | – | – | · | ·
CCc1ccc(OCc2nnc(SCC(=O)Nc3cccc(C(=O)N4CCOCC4)c3)o2)cc1 | – | – | – | – | – | –
CC1CC(C)CN(C(CCc2ccccc2)C(=O)NC2CCCCC2)C1 (stereo unspecified) | · | · | – | – | · | ·
CCCCOc1ccc(C(=O)OCC(=O)N2CCCCCC2)cc1 | – | – | – | – | · | –
CC1(C(=O)NS(=O)(=O)c2cccc(Cl)c2)CCN1C(=O)CCc1ccc(Cl)cc1Cl (stereo unspecified) | · | · | – | – | · | ·
Cc1ccc(S(=O)(=O)Nc2ccccc2OC(C(=O)OC(C)(C)C)C(=O)OC(C)(C)C)cc1 | · | · | – | · | · | ·
Cc1cccc(NC(=O)C2CCN(C(=O)c3ccccc3C)CC2)n1 | – | – | – | – | · | –
COc1ccc(CCNC(=O)c2ccc3nc(N4CCCCC4)sc3c2)cc1OC | – | – | – | – | – | –
CC(C)(C)N(NC(=O)OCc1ccccc1)C(=O)c1ccccc1Cl | – | – | – | – | – | ·
CC1CCCC(C)N1C(=O)COC(=O)c1ccccc1O (stereo unspecified) | – | – | – | – | · | –
COc1ccc(CNC(=O)CN(C)S(=O)(=O)c2ccccc2)cc1 | – | 52 | – | – | – | –
COc1cc(/C=C/C(=O)OCC(=O)Nc2c(C)n(C)n(-c3ccccc3)c2=O)ccc1OCC#N | – | 61 | – | – | – | –
Cn1cc(Cc2ccc(C(=O)NCc3ccccc3)cn2)c2ccccc21 | · | · | – | – | · | ·
CCCCNC(=O)c1[nH]c(=O)cnc1-c1ccccc1 | · | · | – | – | · | ·
COCCNC(=O)/C(C#N)=C/c1ccc(C(=O)O)cc1 | – | – | – | – | – | –
CCOc1ccccc1Oc1coc2cc(OCC(=O)O)ccc2c1=O | – | – | – | – | – | ·
Cc1cc(C)c2cc(C#N)c(NCCNC(=O)c3ccccn3)nc2c1 | · | · | – | · | · | ·
C=CCNc1ncnc2c1ncn2[C@H]1CN(Cc2cc(OC)c(OC)c(OC)c2)C[C@@H](CO)O1 | · | · | – | – | · | ·
CCCCCCCCC(c1nc2ccccc2[nH]1)N1CCN=C1c1cc2ccccc2[nH]1 (stereo unspecified) | · | · | – | – | · | ·
CCOC(=O)c1cnc2ccc(OC)cc2c1Nc1ccc2c(c1)OCCO2 | – | – | – | – | – | ·
CCC(Sc1ccc2nnc(-c3ccc(OC)c(OC)c3)n2n1)C(=O)O (stereo unspecified) | – | – | – | – | – | –
Cc1cc(C(=O)NNC(=O)C2CCCC2)c(C)o1 | – | 70 | – | – | – | –
COc1ccc(C(=O)C2CCCN(Cc3c[nH]c4ccccc34)C2)c(OC)c1 (stereo unspecified) | – | 55 | – | – | – | –
CC(C)(C)NC(=O)N1c2ccccc2Sc2ccccc21 | – | 54.4 | – | – | – | –
Cc1cccc(OCCC(=O)Nc2ccc(N3CCOCC3)cc2N2CCOCC2)c1 | – | 50 | – | – | · | –
O=C(Cc1ccccc1)NCCSCc1ccco1 | – | – | – | – | – | ·
Fc1ccc2nc(Nc3nc4c(F)cccc4s3)sc2c1 | – | 53 | – | – | – | –

Assay outcomes as filed in PubChem BioAssay.
